Screening data from PubChem BioAssay.
DRD3 agonist: agonists of human D3 dopamine receptor. max activation, %. D3R DiscoveRx beta-arrestin cells, luminescence, 90 min. hit rate 0.58% among 410,000. P35462; in the data active = max activation above about 30%; note: 0% is about no effect
Target sequence (P35462 whole entry, looked up): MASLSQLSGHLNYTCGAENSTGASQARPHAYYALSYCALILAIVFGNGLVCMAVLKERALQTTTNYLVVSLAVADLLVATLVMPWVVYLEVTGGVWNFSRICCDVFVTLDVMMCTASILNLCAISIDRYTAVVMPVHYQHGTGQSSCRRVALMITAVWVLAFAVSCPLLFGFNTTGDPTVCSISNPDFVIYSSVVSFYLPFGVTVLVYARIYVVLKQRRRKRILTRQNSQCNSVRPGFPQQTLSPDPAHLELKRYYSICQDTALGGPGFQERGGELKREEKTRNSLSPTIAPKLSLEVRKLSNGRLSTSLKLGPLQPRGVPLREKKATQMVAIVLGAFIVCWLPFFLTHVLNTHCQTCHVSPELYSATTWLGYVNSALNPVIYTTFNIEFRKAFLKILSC
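Cells at 1500/well, incubated overnight, then treated with pinned compounds (dopamine as control) for 90 min at 37 degrees C. DiscoveRx reagent added for 30 - 60 minutes at room temperature; luminescence read.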
GLP1R cytotox: cytotoxicity in counter-screen for GLP-1R inverse agonists; HEK293 cAMP-luciferase reporter cells, luminescence, 24 h; hit rate 0.13% among 410,000; Potency, µM (top dose mostly 38.3 µM), for inactives: top-dose activity change, negative = inhibition, most hits filed as inhibitors;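 note: loss of luciferase light is scored as toxicity; potency is the fitted concentration of half-maximal effect; % is set by controls: 0 for no effect and ±100 for the full control effect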
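Luminescence readout: signal drop marks cytotoxicity. Plated cells grew 12 h at 37 °C, 5% CO2, received 23 nL compound for 24 h, then got luciferase reagent, read after 12 min at RT.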
GLP1R inv ag: inverse agonists of human GLP-1 receptor; P43220; HEK293 GLP-1R CRE-luciferase, luminescence, 24 h; GLP-1R form is constitutively active; Potency, µM (doses to about 38.3 µM), for the others: at the highest dose activity change, negative = inhibition, actives largely listed as inhibitors; hit rate 1.6% among 410,000; note: potency is the fitted concentration of half-maximal effect; % is set by controls: 0 for no effect and ±100 for the full control effect; nearly all actives have a fitted effect of over 55% in size
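GLP-1R inverse agonism mode: basal reporter luminescence in engineered HEK293 cells measured after one day of compound exposure at 37 deg C, with a 12 min room-temperature detection step.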
DRD3 antagonist: antagonists of human D3 dopamine receptor; hit rate 2.5% among 360,000; max response, negative = inhibition, %; D3R cells, DiscoveRx beta-arrestin luminescence, antagonist mode; active compounds read low; AID 652054; P35462; in the data active = max response below about -50%; inconclusive = no clear call, values can overlap the other calls; note: % is set by controls: 0 for no effect and ±100 for the full control effect
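Cells plated overnight at 1500 cells/well, then exposed to library compounds with dopamine controls for 90 minutes at 37 degrees C. DiscoveRx reagent added for 30–60 minutes at room temperature; luminescence read, quantitative HTS format.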
ClpP mod: qHTS Assay for Activators of ClpP | hit rate 1.9% among 340,000 | Potency, µM (highest dose often 57.5 µM), for the others: top-dose activity change, negative = active | purified B. subtilis ClpP, FRET peptide cleavage, 20 min; active = well fitted falling curve with a large enough effect; inconclusive = small, poorly fitted or top-dose-only effect; inactive = no such curve, though single readings can be large or run the other way; note: potency is the fitted concentration of half-maximal effect; the source files actives as falling curves though it sought activators and does not explain the sign; nearly all actives have a fitted effect of over 65% in size
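FRET quenching reversal measured ClpP activation: 10 microg/mL B. subtilis ClpP at pH 8 with the FRET-FV decapeptide, read at 430 nm after 320 nm excitation. The 20-min minus 0-min signal was scaled between DMSO/no-enzyme wells and ADEP (5.8 microM final).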
GLP-1R agonist: agonists of human GLP-1 receptor; HEK293 GLP-1R CRE-luciferase, luminescence, 4-6 h; cells express a hypersensitive GLP-1R form; Potency, µM (series often up to 45.6 µM), for inactives: at the top dose activation, hits mostly activators; hit rate 0.007% among 380,000; note: potency is the fitted concentration of half-maximal effect; % of control where 0% means no effect
* marks the source's active call; other numbers are inactive results; u = inconclusive; x = no result shown. Most compounds without a hit are left out; they make up all but 5.7% or so of the library. Unless noted, calls come from the whole dose curve; as a rule, active = well fitted curve in the direction sought with a large enough effect; inconclusive = small, poorly fitted or top-dose-only effect, or another doubt; inactive = no such curve, though single readings can be large; an effect the other way counts as inactive or inconclusive.

SMILES	DRD3 agonist	GLP1R cytotox	GLP1R inv ag	DRD3 antagonist	ClpP mod	GLP-1R agonist
COc1ccc(C2=NNC(=O)C2(C)Br)cc1 (centres undefined)	1	-1%	9%	-10	-4%	0%
c1coc(Cn2nnnc2CN2CCN(C3CCCC3)CC2)c1	-3	-14%	-28%	-69*	1%	-7%
Cc1ccc(Cn2c(CNC(=O)c3ccc(Cl)c([N+](=O)[O-])c3)nc3cccnc32)cc1	-11	-1%	15%	x	-16%	x
Cn1cnc2c(NCc3ccccc3)nc(Cl)nc21	x	x	x	x	2%	x
O=C(CSc1nnc(SCc2cccc3ccccc23)s1)N/N=C/c1c[nH]c2ccccc12	-9	-6%	5.6µM*	-11	1%	3%
COc1ccccc1Nc1cc(C(=O)NCCCN(C)c2ccccc2)c2ccccc2n1	-11	68%	5.6µM*	x	u	x
N/C(=N\O)c1ccc(N2CCN(c3ncccc3C(F)(F)F)CC2)nc1	31*	u	-19%	40	x	22%
O=C(CNC(=O)c1ccc(Br)o1)NNC(=O)c1ccc(Cl)cc1	-6	-19%	-5%	-9	22µM*	-2%
CC1CCC/C(=C\Nc2ccc3c(c2)OCO3)C1=O (centres undefined)	-2	u	-4%	-25	-1%	2%
CC(=O)Nc1cccc(-c2nnc(SCC(=O)c3cc([N+](=O)[O-])ccc3Br)o2)c1	-13	-6%	-14%	x	1%	x
COc1ccc2oc(C(=O)OCC(=O)N3CC(C)OC(C)C3)c(C)c2c1 (centres undefined)	8	-6%	10%	-3	4%	-3%
C[C@H](CO)N1C[C@H](C)[C@@H](CN(C)C(=O)Nc2ccc(C(F)(F)F)cc2)Oc2ccc(NS(=O)(=O)c3ccccc3)cc2C1=O	31*	-27%	u	18	2%	-1%
Cc1ccccc1CCNC(=O)c1ccc2c(c1)c(C)c(C)n2Cc1ccccc1	-17	4%	10µM*	x	32µM*	x
COC(=O)C[C@@H]1CC[C@H](NC(=O)CC2CC2)[C@@H](CO)O1	-9	6%	25%	0	-1%	x
COC(=O)c1ccc(NC(=O)CC2C(=O)N(c3cccc(OC)c3)C(=O)N2Cc2cccs2)cc1 (centres undefined)	7	1%	1%	x	-4%	x
Cc1ccc(-n2c3c(c(=O)[nH]c2=O)C(NC(=O)C(C)(C)C)(C(F)(F)F)C(=O)N3)cc1 (centres undefined)	4	20%	12%	x	0%	x
O=C(N/N=C/c1c(F)cccc1Cl)C1CC1	3	-22%	11%	8	0%	6%
CC(Oc1ccc(F)cc1)C(=O)Nc1nc(-c2ccccn2)cs1 (centres undefined)	-12	u	10µM*	-69*	x	10%
CN1CCN(c2ncc3c(n2)CCN(Cc2ccc(Br)s2)C3)CC1	-20	-21%	3.2µM*	x	1%	x
C/C(=N\NC(=O)c1cccc(S(=O)(=O)Nc2ccccc2Cl)c1)c1ccc(-n2ccnc2)cc1	9	13%	18%	-52*	1%	9%
COc1ccccc1CNc1ccc(-c2nc(-c3ccncc3)no2)cc1[N+](=O)[O-]	-17	3%	15%	x	-1%	x
CCn1c(-c2cc3c(C(F)(F)F)nn(C)c3s2)n[nH]c1=S	-22	3%	0%	11	28µM*	35%
CSCCC(C(=O)NC1CCCC1)n1c(C2CCCC2)nc2ccccc21 (centres undefined)	-4	-6%	-9%	2	-8%	x
COc1ccc(-c2nnc3n2N=C(C)CS3)cc1	1	-9%	40%	-4	1%	-4%
COc1ccc(C(O)(C(C)C)C(CN2CCOCC2)c2ccc(Cl)cc2)cc1 (centres undefined)	-7	u	u	-55*	-1%	-5%
